Source: PubChem BioAssay (National Center for Advancing Translational Sciences (NCATS))
DT40 TDP1 no CPT: qHTS for Inhibitors of human tyrosyl-DNA phosphodiesterase 1 (TDP1): qHTS in cells in absence of CPT; DT40 Tdp1-/- hTDP1 cells, no CPT, ATP luminescence, 48 h; Potency, µM (series often up to 46.2 µM), without a hit: at the top dose activity change, negative = growth inhibition, most hits filed as inhibitors; 420,000 compounds, 15% hits; AID 686978, 2013; also: potency is read from the fitted curve at half-maximal effect; % is scaled to controls: 0 for no effect and ±100 for the full control effect; nearly all actives have a fitted effect of over 55% in size
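Chicken DT40 Tdp1-/- cells complemented with human TDP1, screened without camptothecin (DMSO vehicle only), 400 cells/well. Compounds pin-transferred, cells incubated at 37 °C for at least 48 hr. Growth read as ATP-dependent luminescence (CellTiter-Glo, 30 min at RT).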
S-ASM inh: human S-ASM enzyme inhibition; P17405; placental ASM, HMU-PC fluorogenic substrate, 60 min; Potency, µM (highest dose often 57.5 µM), inactives show at the top dose activity change, negative = inhibition, most hits filed as inhibitors; 340,000 compounds, 0.006% hits; AID 504937; also: potency is read from the fitted curve at half-maximal effect
Target sequence (P17405 47-631 limits assumed): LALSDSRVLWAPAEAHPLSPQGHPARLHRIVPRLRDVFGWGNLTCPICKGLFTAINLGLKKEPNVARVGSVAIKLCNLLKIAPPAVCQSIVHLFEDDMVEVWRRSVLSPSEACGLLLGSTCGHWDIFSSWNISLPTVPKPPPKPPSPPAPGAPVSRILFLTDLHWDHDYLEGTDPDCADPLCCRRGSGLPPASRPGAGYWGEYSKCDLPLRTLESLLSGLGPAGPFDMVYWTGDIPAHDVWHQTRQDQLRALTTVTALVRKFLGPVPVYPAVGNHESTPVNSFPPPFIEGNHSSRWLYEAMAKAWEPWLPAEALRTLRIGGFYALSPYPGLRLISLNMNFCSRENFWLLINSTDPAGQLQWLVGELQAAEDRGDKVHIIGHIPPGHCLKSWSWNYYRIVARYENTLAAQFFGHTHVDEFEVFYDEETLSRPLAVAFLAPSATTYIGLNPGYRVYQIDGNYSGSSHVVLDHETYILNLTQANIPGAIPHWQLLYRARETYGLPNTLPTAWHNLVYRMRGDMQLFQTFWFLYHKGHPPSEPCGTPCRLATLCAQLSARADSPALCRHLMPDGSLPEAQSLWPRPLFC
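Human placenta-derived ASM enzyme was preincubated with compound for 10 minutes at room temperature, then given fluorogenic substrate HMU-PC0 (9 uM final) for 60 minutes at 37 °C; a pH 10 stop preceded fluorescence reading at Ex 386/Em 447 nm.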
TDP1 cell CPT: DT40-hTDP1 cell growth loss with CPT; chicken DT40 Tdp1-/-;hTDP1 cells + 20 nM CPT, ATP luminescence, 48 h; Potency, µM (doses to about 46.2 µM), for the others: at the highest dose activity change, negative = growth inhibition, most hits filed as inhibitors; 420,000 compounds, 12% hits; AID 686979; also: potency is read from the fitted curve at half-maximal effect; % is scaled to controls: 0 for no effect and ±100 for the full control effect; nearly all actives have a fitted effect of over 55% in size
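Chicken DT40 Tdp1-/- cells complemented with human TDP1, 400 cells/well, exposed to compounds plus 20 nM camptothecin for at least 48 h at 37 C; viability read as ATP content by CellTiter-Glo luminescence.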
IL-1B inflam inh: inhibitors of inflammasome signaling (IL-1 beta secretion); 360,000 compounds, 4.7% hits; THP-1 LPS/ATP IL-1B secretion, AlphaLISA, 16 h; stronger effect = lower value; activity change, % at 57.5 µM; AID 743279; in the data active = activity change below about -50%; inconclusive = mostly about -30% to -49%; also: % is scaled to controls: 0 for no effect and ±100 for the full control effect
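Secreted IL-1B measured by AlphaLISA bead assay after 16 h compound exposure of THP-1 cells; compounds (final up to 57.5 uM) added 1 h before LPS (250 ng/mL) and ATP (1.25 mM) stimulation; lower signal means less secretion.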
TGFb SMAD3 inh: inhibitors of TGF-b signaling; 410,000 compounds, 1.2% hits; AID 588855; Potency, µM (doses to about 46.1 µM), without a hit: at the highest dose activity, negative = inhibition, hits mostly inhibitors; HepG2 CAGA-GFP TGF-b/SMAD3 reporter, GFP fluorescence, 18 h; TGF-beta stimulated, 500 pg/mL final; also: potency is read from the fitted curve at half-maximal effect; % is scaled to controls: 0 for no effect and ±100 for the full control effect; nearly all actives have a fitted effect of over 65% in size
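TGF-beta reporter screen: HEPG2 CAGA-GFP, 1% FBS, 500 pg/mL TGF-beta final, 18 h; per-cell GFP summed per well; curves fitted and categorized by class.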
HepG2 viability: HepG2 cytotoxicity, counter-screen for TGF-b inhibitors. 410,000 compounds, 0.76% hits. HepG2 CAGA-GFP viability, ATP luminescence, 18 h. Potency, µM (doses to about 46.1 µM), without a hit: at the top dose activity change, negative = cytotoxicity, actives largely listed as cytotoxic; also: potency is read from the fitted curve at half-maximal effect
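HepG2 CAGA-GFP cells (1000/well, DMEM with 1% FBS) received compound, then TGF-beta at 500 pg/mL final, and were incubated 18 hours at 37 degrees C. Viability was read by CellTiter-Glo luminescence. Media-only wells were set as complete cell-killing and DMSO as no toxicity.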
* = called active by the depositor; i = inactive; ? = inconclusive; · = no result shown; ! = not active in a repeat. Shown are actives, neighbours in structure and some others; about 19% of the full set was active somewhere. Unless noted, calls follow the shape of the dose curve; as a rule, active = well fitted curve in the direction sought with a large enough effect; inconclusive = small, poorly fitted or top-dose-only effect, or another doubt; inactive = no such curve, though single readings can be large; an effect the other way counts as inactive or inconclusive.

SMILES	DT40 TDP1 no CPT	S-ASM inh	TDP1 cell CPT	IL-1B inflam inh	TGFb SMAD3 inh	HepG2 viability
Clc1ccc(CCNC(c2ccc(Cl)cc2)c2nnc(-c3ccccc3)o2)cc1 (stereo not given)	23.1µM*	·	?	·	?	-22.1%
OCCC1CN(CC#Cc2ccccc2)CCN1C1CCCC1 (stereo not given)	-4.4%	4.9%	-21.7%	-2.2	-11.2%	-3.0%
CCCCNC(=O)C1(C)CCCCN1CC(=O)c1ccc(OC)cc1 (stereo not given)	25.9µM*	·	16.4µM*	-10.0	-2.8%	-5.5%
COc1ccc(N2CC(NS(=O)(=O)c3ccc(F)cc3)CC2=O)cc1 (stereo not given)	-5.9%	-2.7%	-10.8%	-2.5	-0.6%	-9.6%
O=C(CCCCn1c(=O)c2ccccc2n(Cc2cccc(F)c2)c1=O)NCc1ccc2c(c1)OCO2	23.1µM*	·	?	·	-10.8%	-2.7%
Cc1cn2c(=O)cc(COc3ccc(C(C)(C)C)cc3)nc2s1	-19.2%	·	-27.1%	·	-4.4%	-2.4%
O=C(O)CCC(=O)Nc1ccc(C(=O)OC2CCCCC2)cc1	-14.4%	2.9%	2.0%	18.8	-1.6%	1.2%
CCOc1ccccc1C(=O)Nc1cc(C(=O)NCCc2ccccc2)ccc1Cl	?	-7.5%	-6.4%	11.6	8.8%	0.7%
Cc1cccc(-c2noc(CCC(=O)Nc3ccccc3)n2)c1	?	-3.8%	?	12.0	-22.9%	-14.6%
CC(O)(c1ccccc1)c1nc(-c2ccncc2)cs1 (stereo not given)	?	·	4.11µM*	-0.6	11.5%	-14.1%
Cc1cccc(OCC(=O)Nc2c(C(=O)N3CCN(c4ccccc4)CC3)oc3ccccc23)c1	23.1µM*	·	?	·	-36.4%	5.9%
Cc1ccc2nc(-c3ccc(NC(=O)C(F)(F)F)cc3)sc2c1	?	·	-18.2%	·	-10.1%	-26.1%
COc1cccc(CNc2nc3ccc(NC(C)=O)cc3s2)c1	-11.9%	-2.8%	-9.2%	28.1	2.5%	-3.7%
CCCCn1c(N)c(N(CCOC)C(=O)COC(=O)COc2cc(C)ccc2Cl)c(=O)[nH]c1=O	-19.4%	1.0%	-2.0%	12.3	-10.9%	-2.9%
CCOCC(=O)Nc1cccc(-c2nc3cccnc3s2)c1C	-29.0%	11.8%	-6.6%	-2.6	-13.0%	-32.9%
NC(N)=NCc1cccc(I)c1	2.91µM*	5.9%	6.51µM*	0.1	5.3%	-19.6%
CCCCCNC(=O)CCn1c(=O)[nH]c2ccccc2c1=O	?	·	?	·	?	-23.7%
COc1ccccc1NC(=O)CSC1=Nc2ccccc2C2=NC(CC(=O)NCc3ccc4c(c3)OCO4)C(=O)N12 (stereo not given)	?	·	?	·	?	-15.3%
Cn1c(=O)cc(Nc2ccc(Cl)cc2)[nH]c1=O	20.6µM*	-2.0%	?	40.9	25.6%	14.9%
Fc1ccc(-c2csc3ncnc(N4CCN(Cc5ccccc5)CC4)c23)cc1	14.6µM*	4.0%	20.6µM*	9.0	-3.2%	9.1%
COC(=O)c1cc(N=Nc2sc(N)nc2C)cc(C(=O)OC)c1	13µM*	-10.2%	?	-19.2	-5.1%	-21.5%
Cc1onc(-c2ccccc2Cl)c1C(=O)Nc1ccccc1C(=O)NC(C)C	2.31µM*	-2.8%	3.26µM*	?	10.7%	-23.9%
COc1nc(-c2ccccc2)nnc1-c1ccccc1	-20.2%	-3.0%	11.1%	20.4	-2.4%	14.7%
O=C(O)c1ccccc1NC(=S)NC(=O)c1sc2ccccc2c1Cl	16.4µM*	6.1%	?	2.5	-9.6%	-17.5%
O=C(Nc1ccc2nc(SCC(=O)N3CCCC3)sc2c1)c1ccccc1F	16.4µM*	·	16.4µM*	·	0.0%	-21.9%
SMILES	DT40 TDP1 no CPT	S-ASM inh	TDP1 cell CPT	IL-1B inflam inh	TGFb SMAD3 inh	HepG2 viability
CCCCn1c2nc3ccccc3nc2c2c(=O)n(CC(C)C)cnc21	20.8%	39.2%	0.6%	-8.9	0.1%	-2.2%
COc1ccc(N(CC2CO2)S(=O)(=O)c2ccccc2)cc1 (stereo not given)	?	0.1%	?	-68.8*	2.5%	-23.1%
COc1ccccc1N1CCN(C(=O)/C=C/c2ccc(C)cc2)CC1	13µM*	-7.0%	?	7.8	25.7%	21.3%
COc1ccc(NC(=O)c2cc([N+](=O)[O-])ccc2N2CCCCC2)cc1	20.6µM*	-16.0%	20.6µM*	18.0	-3.1%	-14.9%
COc1ccc(S(=O)(=O)N(C)c2ccc(C(=O)NCc3ccccn3)cc2)cc1	-29.9%	·	?	-5.6	4.6%	-5.1%
COc1cc(OC)c2c(-c3cccc(-c4cccc(C)c4)c3)cc(=O)oc2c1	3.66µM*	-4.1%	4.11µM*	85.8	?	-23.5%
CCn1c(SCC(=O)Nc2ccc(C(C)=O)cc2)nc2nc3c(cc2c1=O)COC(C)(C)C3	-1.3%	3.9%	-0.3%	-20.9	1.1%	3.3%
COc1ccccc1NC(=O)N1CCC(c2nc3cc(C)c(C)cc3[nH]2)CC1	1.84µM*	-3.0%	3.66µM*	23.7	?	-2.8%
CCc1nc(SCC(=O)O)c(C#N)cc1C	2.9%	2.9%	4.4%	14.4	-8.4%	4.4%
CC1CCN(Cc2nc(Cl)c3c4c(sc3n2)CCC4)CC1	13µM*	2.4%	18.4µM*	-96.1*	-0.7%	-6.7%
Cc1ccc(OCCOCCNC(C)C)c(Br)c1	-23.4%	-1.2%	-26.6%	-58.2*	4.1%	-48.2%
CCC(Sc1nc2nccnc2c(=O)n1Cc1ccc(C)cc1)C(=O)NC1CCCCC1 (stereo not given)	?	·	?	·	-9.3%	-24.1%
Cc1oc(-c2ccc(F)cc2)nc1CN(Cc1ccccn1)CC1CCCO1 (stereo not given)	29.1µM*	17.1%	?	21.5	11.7%	11.0%
COc1ccc(NC(=O)Cn2c(-c3ccccc3)cc(C(C)=O)c2C)c(OC)c1	4.7%	-3.7%	-7.2%	4.4	10.3%	0.4%
Cc1cc(Nc2cccc(C(F)(F)F)c2)ncn1	?	·	-23.9%	·	-7.3%	-13.2%
O=C(O)CCn1c(=O)c2cccn2c2cccnc21	-0.3%	·	-6.8%	·	·	-2.2%
